# FBPA Giardia inh: Giardia lamblia aldolase inhibition; 290,000 tested, 0.71% active; Potency, µM (top dose mostly 59.6 µM), without a hit: at the top dose activity, negative = inhibition, usual class: inhibitors; purified Giardia FBPA; A8B2U2; further: potency means the concentration at half of the fitted maximal effect; on the % scale 0 is the no-effect control and ±100 the full control effect; nearly all actives have a fitted effect of over 55% in size
#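 Giardia FBPA (40 nM reagent) was preincubated 10 min at RT with compound (up to 57.5 uM final), then substrate plus GAPDH/TPI/NAD/arsenate coupling system with diaphorase/resazurin was added; resorufin fluorescence (525/598 nm) was read after 20 min.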
# LmPK inhibitor: blocks Leishmania mexicana pyruvate kinase activity; Q27686; purified LmPK, Kinase-Glo ATP luminescence, 1 h; Potency, µM (series often up to 57.5 µM), without a hit: at the highest dose activity change, negative = inhibition, most hits filed as inhibitors; 290,000 tested, 0.37% active; AID 1721; further: potency means the concentration at half of the fitted maximal effect; on the % scale 0 is the no-effect control and ±100 the full control effect
# Target sequence (Q27686 whole entry, looked up): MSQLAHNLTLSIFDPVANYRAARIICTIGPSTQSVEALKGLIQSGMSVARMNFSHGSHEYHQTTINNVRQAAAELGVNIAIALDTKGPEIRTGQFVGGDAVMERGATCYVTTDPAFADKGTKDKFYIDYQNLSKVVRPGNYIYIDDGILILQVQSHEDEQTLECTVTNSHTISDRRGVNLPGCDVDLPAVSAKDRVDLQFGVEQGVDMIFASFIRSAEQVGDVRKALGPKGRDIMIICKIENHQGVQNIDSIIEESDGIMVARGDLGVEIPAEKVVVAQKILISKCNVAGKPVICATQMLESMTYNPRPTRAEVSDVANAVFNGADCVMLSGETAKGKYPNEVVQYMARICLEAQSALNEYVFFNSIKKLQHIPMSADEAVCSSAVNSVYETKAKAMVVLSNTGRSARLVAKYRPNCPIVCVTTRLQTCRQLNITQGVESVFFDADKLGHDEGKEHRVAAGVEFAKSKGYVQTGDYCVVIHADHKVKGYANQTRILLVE
#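 Purified LmPK (0.1 nM) converted ADP (0.1 mM) to ATP with PEP (0.5 mM) in imidazole buffer pH 7.2 with KCl and MgCl2, 1 h at room temperature. ATP was read by Kinase-Glo luminescence; data normalized to uninhibited and no-enzyme controls.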
# RE007 growth inh: less growth of the S. pombe RE007 Vpr strain | S. pombe RE007 Vpr strain, BacTiter-Glo ATP luminescence, 24 h | Potency, µM (titrated, usually from 92.2 µM), for the others: top-dose activity change, negative = less growth, usual class: inhibitors | 360,000 tested, 0.21% active; active means well fitted falling curve with a large enough effect; inconclusive means small, poorly fitted or top-dose-only effect; inactive means no such curve, though single readings can be large or run the other way; further: potency means the concentration at half of the fitted maximal effect; on the % scale 0 is the no-effect control and ±100 the full control effect; nearly all actives have a fitted effect of over 50% in size
#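 Fission yeast strain RE007, carrying one chromosomally integrated HIV-1 vpr copy, was seeded at OD 0.01 in PMG+AL medium with 23 nL pinned compound. After 24 h at 30 °C and 99% humidity, viability was read by BacTiter-Glo luminescence.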
# Cycloheximide cs: counter-screen hit for Shiga toxin inhibitors, cycloheximide; cell reporter, cycloheximide protein synthesis inhibition counterscreen; max response, %; 300,000 tested, 12% active; in the data active means max response mostly above about 13%, no sharp cut-off; inactive means mostly below about 14%; further: read at 38.3 µM for the half of the compounds with a filed dose; 0% is about no effect
# Shiga toxin inh: blocks Shiga toxin action in Vero cells; Vero cells, Shiga toxin protein synthesis inhibition reporter; inhibition, % at 38.7 µM; 290,000 tested, 9.2% active; AID 2315; in the data active means inhibition mostly above about 28%, no sharp cut-off; inactive means mostly below about 43%; further: 0% is about no effect
# TbPYK inhibitor: T. brucei pyruvate kinase inhibition. TbPYK enzyme, Kinase-Glo Plus ATP luminescence, 45 min. Potency, µM (doses to about 76.8 µM), inactives show top-dose activity, negative = inhibition, usual class: inhibitors. 410,000 tested, 0.12% active. AID 624173; further: potency means the concentration at half of the fitted maximal effect; on the % scale 0 is the no-effect control and ±100 the full control effect; nearly all actives have a fitted effect of over 50% in size
#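 Glycolytic pyruvate kinase of T. brucei was incubated with substrate, test compound and 130 uM ADP for 45 minutes at room temperature. Luminescent Kinase-Glo Plus signal was measured after 10 minutes.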
# * hit, by the source's call; ? = inconclusive; / = not tested or not shown; [ ] = another dose, or the depositor's remark. The full list was thinned out, with hits kept by preference. Unless noted, the call rests on the fitted dose curve; in most records, active means well fitted curve in the direction sought with a large enough effect; inconclusive means small, poorly fitted or top-dose-only effect, or another doubt; inactive means no such curve, though single readings can be large; an effect the other way counts as inactive or inconclusive.
SMILES,FBPA Giardia inh,LmPK inhibitor,RE007 growth inh,Cycloheximide cs,Shiga toxin inh,TbPYK inhibitor
O=C(Nc1ccc2c(c1)OCO2)c1c(F)c(F)c(F)c(F)c1F,0.6%,1.2%,-13.6%,9.5,5.6,2.0%
COc1cc(/C=N/NC(=O)COc2cc(C)cc(C)c2)ccc1OS(=O)(=O)c1ccc(C)cc1,3.7%,-2.2%,8.3%,4.6,-8.5,-14.4%
CN(C)c1cccc(C(=O)NNC(=O)NC2CCCCC2)c1,5.3%,-4.8%,-3.6%,0.9,-7.6,6.0%
N/C(=N\OC(=O)c1ccc2ccccc2c1)c1ccccn1,0.3%,14.1µM*,-14.5%,-1.2,6.3,?
Cn1ccnc1SCC(=O)Nc1ccc2c(c1)OCO2,-9.1%,-14.7%,-3.1%,41.0*,68.6,2.7%
CCOC(=O)c1cnn(-c2nc(C)cc(C)n2)c1N,-12.3%,-3.0%,-18.5%,2.6,19.7,-0.9%
Cc1ccc(CSc2nc3ccccc3c(=O)[nH]2)cc1,-1.9%,-0.6%,19.6%,38.0*,35.0,0.6%
Cc1ccccc1OCCCCn1cnc2ccccc21,4.7%,1.4%,-15.3%,16.2*,22.7,-2.9%
C=CCn1cccc(C(=O)Nc2ccc(C)cc2)c1=O,0.3%,-5.6%,/,76.6*,102.0*,7.1%
COc1ccc(CNCc2ccco2)cc1OCc1ccccc1,?,0.5%,6.3%,40.9*,89.8*,2.3%
COc1cccc(/C=C/c2n[nH]c(=O)c(C#N)c2C)c1,2.1%,0.3%,0.7%,6.1,-8.6,1.9%
Cc1csc2ncc(C(=O)Nc3cccc(C(F)(F)F)c3)c(=O)n12,0.7%,-2.7%,-23.8%,8.0,-1.4,0.6%
FC(F)(F)c1ccccc1-c1nccc(NCc2ccccc2)n1,-10.8%,/,/,/,/,/
O=C(Nc1cccc(Cl)c1)c1ccc(F)c(S(=O)(=O)N2CCC3(CC2)OCCO3)c1,/,/,/,/,/,2.5%[15.4 µM]
CC(=O)c1c(C)[nH]c(C(=O)Nc2ccc3c(c2)OCCO3)c1C,?,-19.8%,2.6%,38.3*,99.3*,0.1%
COCCn1c(=O)c(CCc2ccccc2)nc2cnc(N3CCN(C)CC3)nc21,-4.7%,/,/,/,/,-1.0%
Cc1cccc(OCC(=O)O/N=C(\N)Cc2cccs2)c1,-1.5%,-0.9%,-12.9%,-4.1,-6.5,1.7%
CC(C)(C)n1nnnc1C(c1ccc(F)cc1)N(Cc1ccc(F)cc1)Cc1ccco1 (centres undefined),4.3%,1.1%,9.7%,16.0*,20.6,-4.4%
CCN(CC)C(=O)c1cc2sc3ccccc3c2s1,1.7%,-4.2%,?,71.3*,105.9*,-6.2%
Cn1c(C(=O)c2ccccc2)nc2ccccc21,14.5%,-2.4%,-7.3%,26.1*,58.4*,-1.5%
CN(C)C(=O)c1ccc(S(=O)(=O)NCc2ccccc2Cl)s1,/,/,/,/,/,-14.1%
COc1cc(NC(=O)c2cc(-c3ccco3)on2)c(OC)cc1Cl,9.3%,-1.5%,13.3%,4.5,11.6,-3.9%
CCC(=O)O[C@]1(C(=O)CCl)[C@@H](C)CC2C3C[C@H](F)C4=CC(=O)C=CC4(C)[C@@]3(F)C(O)CC21C (some centres undefined),/,/,/,/,/,-4.6%
CCOc1ccccc1CNC(=O)CCc1c(C)nn(-c2ccc(N3CCCCC3)nn2)c1C,/,/,/,/,/,-2.0%
CC(=O)C1=C(C)Nc2cc(C(F)(F)F)ccc2S1,-2.6%,19.1%,6.7%,-3.1,21.0,?
SMILES,FBPA Giardia inh,LmPK inhibitor,RE007 growth inh,Cycloheximide cs,Shiga toxin inh,TbPYK inhibitor
NC(=O)c1ccc(NCCc2ccccc2)c([N+](=O)[O-])c1,-10.7%,1.0%,-0.9%,15.5*,9.7,-5.2%
CC1(C)CNC(=O)c2sc(NC(=O)c3ccccc3)nc2C1,1.3%,-3.4%,1.5%,51.1*,109.5*,-8.8%
Cc1cc(C(=O)COC(=O)c2ccc[nH]c2=O)c(C)n1-c1ccccc1F,4.2%,6.4%,8.9%,0.9,-19.2,0.3%
CCCCCC(=O)/C=C/C=C\C/C=C\C/C=C\CCCC(=O)O,1.7%,/,/,/,/,/
O=C(NCC1CCCN(C(=O)c2cccc(C(F)(F)F)c2)C1)c1ccc(F)cc1 (centres undefined),-4.9%,-3.1%,7.1%,16.2*,11.1,1.5%
CCOc1ccc(N(CC(=O)Nc2ccc(Br)cc2)S(C)(=O)=O)cc1,2.7%,-0.8%,2.3%,30.0*,54.1*,0.3%

# Screens: PubChem, National Center for Advancing Translational Sciences (NCATS)
